Assay results as given in paper PMC5700166.

Experiments:
Test in all cases: protein-binding microarray (PBM); PBM: ~300 nM protein, 6 mM HEPES pH 7.8, 80 mM KCl, 0.5 mM EDTA, 0.5 mM EGTA, 6% glycerol, 35 ng/ul poly-dIdC, 1% milk, 1 h, room temperature; Ap Aiptasia and Nv Nematostella (sea anemones) / Co Capsaspora / Aq Amphimedon (sponge) / Dm Drosophila / Hu human; RHD is the Rel homology domain; high values mean tight binding
Conditions in all cases: dsDNA, one strand shown
GST-Ap-NF-kB RHD = target: T1, GST-Ap-NF-kB RHD (Exaiptasia pallida (Aiptasia), UniProt A0A913YAJ5 2-422)
T1 sequence: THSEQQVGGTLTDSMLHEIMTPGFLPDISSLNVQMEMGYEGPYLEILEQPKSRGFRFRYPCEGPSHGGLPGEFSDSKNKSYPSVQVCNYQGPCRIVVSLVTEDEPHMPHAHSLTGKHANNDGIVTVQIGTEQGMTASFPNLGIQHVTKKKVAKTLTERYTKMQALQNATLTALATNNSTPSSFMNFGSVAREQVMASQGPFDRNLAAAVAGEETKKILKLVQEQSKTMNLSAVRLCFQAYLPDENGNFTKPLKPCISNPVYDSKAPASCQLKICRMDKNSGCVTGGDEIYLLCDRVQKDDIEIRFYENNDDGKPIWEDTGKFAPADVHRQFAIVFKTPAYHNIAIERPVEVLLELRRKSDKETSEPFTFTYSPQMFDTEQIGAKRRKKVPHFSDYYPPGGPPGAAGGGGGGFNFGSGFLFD

[1] = target: T2, GST-Nv-NF-kB (Cys allele) (Nematostella vectensis, UniProt E5G601 2-411)
T2 sequence: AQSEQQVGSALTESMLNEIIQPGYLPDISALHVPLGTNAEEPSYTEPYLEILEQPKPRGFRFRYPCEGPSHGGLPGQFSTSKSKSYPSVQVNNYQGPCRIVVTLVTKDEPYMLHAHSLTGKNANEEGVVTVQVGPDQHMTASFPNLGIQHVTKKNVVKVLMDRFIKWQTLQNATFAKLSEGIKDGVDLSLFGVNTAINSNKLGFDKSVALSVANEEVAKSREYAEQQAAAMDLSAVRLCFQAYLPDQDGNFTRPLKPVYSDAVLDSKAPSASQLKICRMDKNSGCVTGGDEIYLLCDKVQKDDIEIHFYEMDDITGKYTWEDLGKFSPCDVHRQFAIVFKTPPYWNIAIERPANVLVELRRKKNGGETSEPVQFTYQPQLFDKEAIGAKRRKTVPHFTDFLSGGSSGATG

GST-Co-NF-kB = target: T3, GST-Co-NF-kB (Capsaspora owczarzaki, UniProt F1ARL5 200-546)
T3 sequence: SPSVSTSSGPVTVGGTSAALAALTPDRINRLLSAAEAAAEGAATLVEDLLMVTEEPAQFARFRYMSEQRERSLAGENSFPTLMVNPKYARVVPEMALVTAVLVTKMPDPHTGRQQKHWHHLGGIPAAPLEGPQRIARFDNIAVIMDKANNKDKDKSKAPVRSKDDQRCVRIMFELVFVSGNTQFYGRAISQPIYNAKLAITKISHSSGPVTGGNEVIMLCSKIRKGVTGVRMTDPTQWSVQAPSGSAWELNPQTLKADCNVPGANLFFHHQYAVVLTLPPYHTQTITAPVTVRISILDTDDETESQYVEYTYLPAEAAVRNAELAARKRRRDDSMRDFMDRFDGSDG

GST-Dm-Relish = target: T4, GST-Dm-Relish (Drosophila melanogaster, UniProt Q94527 99-473)
T4 sequence: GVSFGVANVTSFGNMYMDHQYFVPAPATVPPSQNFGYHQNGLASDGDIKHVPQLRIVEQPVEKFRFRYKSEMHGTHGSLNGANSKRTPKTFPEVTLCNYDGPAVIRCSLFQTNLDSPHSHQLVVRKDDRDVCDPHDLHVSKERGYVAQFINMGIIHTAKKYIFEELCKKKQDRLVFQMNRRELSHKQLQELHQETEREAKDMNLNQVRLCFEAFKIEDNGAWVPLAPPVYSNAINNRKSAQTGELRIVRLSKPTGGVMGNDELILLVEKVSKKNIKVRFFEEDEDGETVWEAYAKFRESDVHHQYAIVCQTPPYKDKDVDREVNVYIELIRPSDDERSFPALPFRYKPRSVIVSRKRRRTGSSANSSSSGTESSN

GST-Aq-NF-kB = target: T5, GST-Aq-NF-kB (Amphimedon queenslandica, UniProt A9Y5G7 2-389)
T5 sequence: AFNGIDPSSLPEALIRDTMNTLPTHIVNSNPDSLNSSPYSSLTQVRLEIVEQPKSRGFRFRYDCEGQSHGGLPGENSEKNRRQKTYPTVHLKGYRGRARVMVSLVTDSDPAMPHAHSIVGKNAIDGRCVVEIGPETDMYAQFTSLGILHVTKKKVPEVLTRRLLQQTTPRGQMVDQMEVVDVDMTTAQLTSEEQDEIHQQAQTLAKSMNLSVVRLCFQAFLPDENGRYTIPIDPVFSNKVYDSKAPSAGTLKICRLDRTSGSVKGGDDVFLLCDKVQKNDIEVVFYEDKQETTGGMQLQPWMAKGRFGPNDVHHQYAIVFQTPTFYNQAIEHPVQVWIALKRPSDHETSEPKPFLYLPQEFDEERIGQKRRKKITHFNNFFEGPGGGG

CCGATTAACATCAGGGTATTCCATGATGTTAATCGGGTCTTGATTCGCTTGACGCTGCTG
binding signal (GST-Ap-NF-kB RHD): 3.89 z-score
binding signal [1]: 4.62 z-score
binding signal (GST-Co-NF-kB): 1.19 z-score
binding signal (GST-Dm-Relish): 5.81 z-score
binding signal (GST-Aq-NF-kB): 4.83 z-score

CCGATTAACATCACTGGGATTTCTGATGTTAATCGGGTCTTGATTCGCTTGACGCTGCTG
binding signal (GST-Ap-NF-kB RHD): 2.53 z-score
binding signal [1]: 1.96 z-score
binding signal (GST-Co-NF-kB): 1.15 z-score
binding signal (GST-Dm-Relish): 5.55 z-score
binding signal (GST-Aq-NF-kB): 2.37 z-score

CCGATTAACATCAGGGGGATAGATGATGTTAATCGGGTCTTGATTCGCTTGACGCTGCTG
binding signal (GST-Ap-NF-kB RHD): 4.85 z-score
binding signal [1]: 3.25 z-score
binding signal (GST-Co-NF-kB): 5.41 z-score
binding signal (GST-Dm-Relish): 2.03 z-score
binding signal (GST-Aq-NF-kB): 3.47 z-score

CCGATTAACATCAGGGGTTTCACTGATGTTAATCGGGTCTTGATTCGCTTGACGCTGCTG
binding signal (GST-Ap-NF-kB RHD): 3.56 z-score
binding signal [1]: 3.24 z-score
binding signal (GST-Co-NF-kB): 2.93 z-score
binding signal (GST-Dm-Relish): 7.34 z-score
binding signal (GST-Aq-NF-kB): 4.84 z-score

CCGATTAACATCAGGCATTTCCCTGATGTTAATCGGGTCTTGATTCGCTTGACGCTGCTG
binding signal (GST-Ap-NF-kB RHD): 3 z-score
binding signal [1]: 5.12 z-score
binding signal (GST-Co-NF-kB): 1.77 z-score
binding signal (GST-Dm-Relish): 1.97 z-score
binding signal (GST-Aq-NF-kB): 6.69 z-score

CCGATTAACATCAAGGGATTCCCTGATGTTAATCGGGTCTTGATTCGCTTGACGCTGCTG
binding signal (GST-Ap-NF-kB RHD): 6.28 z-score
binding signal [1]: 5.98 z-score
binding signal (GST-Co-NF-kB): 2.7 z-score
binding signal (GST-Dm-Relish): 9.45 z-score
binding signal (GST-Aq-NF-kB): 6.56 z-score

CCGATTAACATCACGGGGTTGCCTGATGTTAATCGGGTCTTGATTCGCTTGACGCTGCTG
binding signal (GST-Ap-NF-kB RHD): 1.46 z-score
binding signal [1]: 1.02 z-score
binding signal (GST-Co-NF-kB): 1.38 z-score
binding signal (GST-Dm-Relish): 2.5 z-score
binding signal (GST-Aq-NF-kB): 2.2 z-score

CCGATTAACATCAGGGGGTCACCTGATGTTAATCGGGTCTTGATTCGCTTGACGCTGCTG
binding signal (GST-Ap-NF-kB RHD): 3.61 z-score
binding signal [1]: 2.23 z-score
binding signal (GST-Co-NF-kB): 1.96 z-score
binding signal (GST-Dm-Relish): 6.03 z-score
binding signal (GST-Aq-NF-kB): 4.39 z-score

CCGATTAACATCACGAGATTCCCTGATGTTAATCGGGTCTTGATTCGCTTGACGCTGCTG
binding signal (GST-Ap-NF-kB RHD): 3.03 z-score
binding signal [1]: 3.39 z-score
binding signal (GST-Co-NF-kB): 2.52 z-score
binding signal (GST-Dm-Relish): 1.75 z-score
binding signal (GST-Aq-NF-kB): 3.38 z-score

CCGATTAACATCAGGGACAACCCTGATGTTAATCGGGTCTTGATTCGCTTGACGCTGCTG
binding signal (GST-Ap-NF-kB RHD): 3.42 z-score
binding signal [1]: 4.16 z-score
binding signal (GST-Co-NF-kB): 1.06 z-score
binding signal (GST-Dm-Relish): 3.09 z-score
binding signal (GST-Aq-NF-kB): 5.59 z-score

CCGATTAACATCAGGGAAAACGATGATGTTAATCGGGTCTTGATTCGCTTGACGCTGCTG
binding signal (GST-Ap-NF-kB RHD): 2.75 z-score
binding signal [1]: 3.95 z-score
binding signal (GST-Co-NF-kB): 3.39 z-score
binding signal (GST-Dm-Relish): 1.18 z-score
binding signal (GST-Aq-NF-kB): 2.74 z-score

CCGATTAACATCAAAATCTTCCCTGATGTTAATCGGGTCTTGATTCGCTTGACGCTGCTG
binding signal (GST-Ap-NF-kB RHD): 5.74 z-score
binding signal [1]: 5.94 z-score
binding signal (GST-Co-NF-kB): 4.16 z-score
binding signal (GST-Dm-Relish): 1.48 z-score
binding signal (GST-Aq-NF-kB): 5.28 z-score

CCGATTAACATCAGGATATTCCCTGATGTTAATCGGGTCTTGATTCGCTTGACGCTGCTG
binding signal (GST-Ap-NF-kB RHD): 4.67 z-score
binding signal [1]: 5.16 z-score
binding signal (GST-Co-NF-kB): 3.51 z-score
binding signal (GST-Dm-Relish): 3.37 z-score
binding signal (GST-Aq-NF-kB): 6.63 z-score

CCGATTAACATCAAATTCCCAAATGATGTTAATCGGGTCTTGATTCGCTTGACGCTGCTG
binding signal (GST-Ap-NF-kB RHD): 1.72 z-score
binding signal [1]: 3.62 z-score
binding signal (GST-Co-NF-kB): 2.55 z-score
binding signal (GST-Dm-Relish): 4.57 z-score
binding signal (GST-Aq-NF-kB): 2.31 z-score
